Most compounds without a hit are left out; they make up all but 3% or so of the library.
aSyn UTR inh = 5' untranslated region of α-synuclein, MLPCN primary screen; alpha-synuclein 5'UTR reporter, inhibitor activity; inhibition, % (tested at 7.5 µM); 0.82% of 300,000 active; AID 1813; in the data active = inhibition above about 60%; inconclusive = no clear call, values can overlap the other calls;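 also: H4 neuroglioblastoma cells stably carrying SNCA 5'UTR luciferase fusion; 0% = DMSO wells and 100% = positive control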
CSC inhib = blocks cancer stem cells; inhibition, % at 7.5 µM; cancer stem cell-like cells viability, luminescence; 1.1% of 300,000 active; AID 2717; in the data active = inhibition above about 75%; inconclusive = no clear call, values can overlap the other calls; tested in HMLE shEcad cells
IEC-6 tox = kills IEC-6 intestinal cells in KLF5 counter-screen; IEC-6 cytotoxicity, luminescence viability; inhibition, % at 5 µM; AID 1825; 0.78% of 290,000 active; in the data active = inhibition above about 22%;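 also: 0% = plate median of test compound wells and 100% = cytotoxic reference compound wells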
KLF5 inh = suppresses KLF5 promoter-driven expression; DLD-1 KLF5 promoter-luciferase reporter, luminescence; 0.23% of 290,000 active; AID 1700; inhibition, % at 5 µM;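 active = inhibition above a per-plate limit of that plate's mean compound inhibition plus 3 SD, cut at about 60% in these data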;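 also: 0% = DMSO wells and 100% = LY294002 at 200 µM; higher means less KLF5 promoter-driven luciferase light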
SKKanGAS inh = blocks kanamycin growth of S. pyogenes SKKanGAS strain. 1.3% of 300,000 active. inhibition, % at 7.5 µM. BacTiter-Glo, 6 h;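 active = mean replicate score, as percent of positive control median, at least 50; inconclusive = mean below 50 but one replicate at or above 50; inactive = mean and every replicate below 50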;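 also: strain carries kanamycin resistance gene driven by streptokinase promoter and grows in 40 µg/ml kanamycin; loss of luminescence reflects streptokinase promoter inhibition or plain growth inhibition; 0% = median of DMSO wells and 100% = positive control at its reference dose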
An asterisk follows results filed as active; ? = inconclusive; · = no result given.

SMILES	aSyn UTR inh	CSC inhib	IEC-6 tox	KLF5 inh	SKKanGAS inh
Cc1ccc(NC(=O)CN(C)Cc2nc3c(Br)cc(Br)cc3c(=O)[nH]2)cc1	6	·	1	-10	60*
CCN(C(=O)COC(=O)c1cccc(-n2cnnn2)c1)C1CCCCC1	7	-3	-1	-13	-2
CCCCCCSc1nsc(NC(=O)CC(C)C)n1	3	91*	2	-29	10
O=C(NC1CCSc2ccccc21)c1cccc([N+](=O)[O-])c1 (stereo not given)	-12	10	5	-23	4
CCN1CCN(C(=O)c2ccc(Cl)c(S(=O)(=O)N3CCCCC3)c2)CC1	15	-3	3	-13	-3
Cc1nnc(SCC(=O)Nc2c(C)n(C)n(-c3ccccc3)c2=O)n1Cc1ccccc1	14	-3	9	7	-1
O=C(CNc1ccc2c(c1)OCO2)N/N=C\c1cn(Cc2ccccc2)c2ccccc12	81*	34	-4	-24	6
Cc1ccc(C)c(Cn2nnc3c(=O)[nH]c(C4CCCN(C(=O)c5cccs5)C4)nc32)c1 (stereo not given)	13	-11	-5	-10	7
CC(NC(=S)NC1CCCCC1)c1ccc(C(C)(C)C)cc1 (stereo not given)	-1	45	3	-37	56*
COc1ccc(NC(=O)c2sc(Cl)nc2-c2ccccc2)cc1	-44	16	2	-9	-10
COc1cccc(OCC(O)CN2CCC(CN3C(=O)c4cccc5cccc(c45)C3=O)CC2)c1 (stereo not given)	5	13	9	-9	2
CS(=O)(=O)c1ccc(C(=O)OCC(=O)NC23CC4CC(CC(C4)C2)C3)cc1[N+](=O)[O-]	1	155*	-1	-6	20
Cc1[nH]n(C2=NCCS2)c(=O)c1N=Nc1cccc(C(F)(F)F)c1	67*	50	-8	-27	83*
CCN1CCN(C(=S)NC(=O)c2cccs2)CC1	-1	·	1	-27	-4
Cc1ccc(-n2ncc3c2CC(C)(C)CC3NC(=O)CCCN2CCCCC2=O)cc1 (stereo not given)	1	-14	3	-23	-5
O=C(Nc1ccc2ccccc2c1)c1ccc(NS(=O)(=O)c2ccc(Br)s2)cc1	-102	-17	-3	-19	96*
CCC1(c2ccc(Cl)cc2)NC(=O)N(Cc2ccc(C(=O)OC)cc2)C1=O (stereo not given)	12	5	-2	-9	-2
Cc1ccc2c(c1)Cc1nc3ccccc3nc1-2	71*	0	9	-21	15
CSc1nsc2nc(=O)c(/C=C3\C=Nc4ccccc43)c(N)n12	-49	30	-9	-55	50*
O=C(Nc1nnc(C2=COCCO2)o1)c1cccc(C(F)(F)F)c1	-13	·	-1	-8	56*
O=C(c1cc(-c2ccc3c(c2)OCO3)on1)N1CCN(c2ccc(F)cc2)CC1	-3	·	3	-16	-3
O=C1c2cccnc2C(Nc2ccc(Br)cc2Br)N1Cc1cccs1 (stereo not given)	-17	18	-2	-8	18
C/C(CC(=O)Nc1ccccn1)=N\NC(=O)c1ccccc1	-58	·	4	-16	-4
Cc1ccccc1NC1=C/C(=N\S(=O)(=O)c2ccc(C(=O)O)cc2)c2ccccc2C1=O	-69	·	16	-17	95*
Cc1ccc(NC(=O)CN(C)S(=O)(=O)c2cccs2)c(Br)c1	-47	3	1	-59	2
SMILES	aSyn UTR inh	CSC inhib	IEC-6 tox	KLF5 inh	SKKanGAS inh
Cc1ccc(OCCN2CCN(c3nc(NCc4ccco4)c4ccccc4n3)CC2)cc1	18	112*	-7	8	3
CNC(=O)c1c(C)nc(SCC(=O)NCc2ccc(OC)cc2)c(C#N)c1-c1ccco1	0	-13	-4	-11	-7
CN(CC(=O)NCC(=O)Nc1ccc(F)c(F)c1F)C1CCS(=O)(=O)C1 (stereo not given)	·	-12	·	·	·
CC(C)(C)C1CCC2(CC1)C(C#N)=C(SCC(=O)Nc1ccccc1)NC(=O)C2C#N (stereo not given)	8	66	-2	-2	68*
O=c1ncn(-c2ccccc2C(F)(F)F)c2ncccc12	-19	-3	5	-27	-5
Cc1ccc(NS(=O)(=O)c2cc(NC(=O)c3ccc4c(c3)NC(=O)CS4)ccc2C)c(C)c1	8	39	12	-17	35
COc1ccc(-n2c(O)c(/C=N/Nc3nc(C)cc(C)n3)c3ccccc3c2=O)cc1OC	120*	4	-3	1	31
COc1ccc(NC(=S)NNC(=O)c2cccs2)cc1	-81	7	-6	-79	-4
C/C(=N/NC(=O)c1ccc(C(C)(C)C)cc1)c1ccccn1	57	60	·	·	106*
O=C(Nc1nnc(C2=COCCO2)o1)c1ccc(F)cc1	-19	19	-3	-10	24
Cc1ccc(NC(=O)CN(C)Cc2ccc(Cl)cc2)cc1	10	5	-4	-3	-2
CCC1CSC(Nc2ccc(C(=O)/C=C/c3cccc(C)c3)cc2)=N1 (stereo not given)	-34	87*	5	-28	40
CCOC(=O)c1cnn(-c2nc(-c3ccccc3F)cs2)c1C(F)(F)F	1	-5	-1	-9	52*
COc1cc(SC)ccc1C(=O)Nc1ccccn1	-1	-3	12	-101	-8
CC(C)(C)c1ccc(Cn2ccc(-c3ccc4c(c3)OCO4)n2)cc1	-14	0	-1	-12	53*
Cc1cc(-c2ccccc2)nc(N/N=C/c2ccc(O)cc2O)n1	29	96*	12	3	4
CC(CCc1ccccc1)NCc1cccc2ccccc12 (stereo not given)	10	3	1	-24	3
C/C(=N\NC(=S)NCc1ccccc1)c1ccc2ccccc2c1OC(F)F	6	42	-8	-26	67*
Cc1ccccc1NC(=O)NC1(C(=O)NCc2ccco2)CCCCC1	14	-15	-2	11	2
O=C(Nc1cccc2ccccc12)C12CC3CC(C1)CC(n1cnc([N+](=O)[O-])n1)(C3)C2	73*	15	0	-20	0
CC(C)Oc1ccc(CNC(=O)CC(c2ccccc2)c2cc(Cl)ccc2O)cc1 (stereo not given)	29	97*	8	-15	21
Fc1ccc(C(CCNCc2ccccn2)c2ccc(Cl)cc2)cc1 (stereo not given)	-4	·	0	-39	64*
C/C(=N\NC(=O)C1COc2ccccc2O1)c1ccc(C)o1 (stereo not given)	2	-12	2	-4	0
c1ccc(C2=Nn3c(nnc3-c3ccncc3)SC2)cc1	25	-8	-5	-1	-6
CCOC(CCNC(=O)c1cc(-c2cccs2)nc2ccccc12)OCC	-3	0	-2	8	-6
O=C(NC1CCCCCC1)C1CCC(=O)N(Cc2ccccc2F)C1 (stereo not given)	-10	1	6	-4	-1
O=C(/C=C/c1ccco1)NC(=S)Nc1ccc(N2CCOCC2)c(Cl)c1	14	60	-1	-34	87*
O=C1c2cccc3cccc(c23)C(=O)N1c1ccccn1	32	-4	0	-18	·

High-throughput results: PubChem BioAssay, several laboratories
